Data on 30 compounds can be found in ChEMBL document CHEMBL1157539, “Thousands of chemical starting points for antimalarial lead identification” (Nature, 2010).

Where “and” joins values, the source holds several entries; their conditions need not be identical. Equal values may be shown once.

Holding throughout (assay type): functional
Test [1] concerns Plasmodium falciparum. Nature of the test: GSK_TCMDC: Inhibition of Plasmodium falciparum 3D7 in whole red blood cells, using parasite LDH activity as an index of growth. Test compounds present at 2uM.
Test [2] concerns Plasmodium falciparum. Nature of the test: GSK_TCMDC: Inhibition of Plasmodium falciparum Dd2 in whole red blood cells, using parasite LDH activity as an index of growth. Test compounds present at 2uM.
For a further test, the system named is HepG2. Nature of the test: GSK_TCMDC: Percent inhibition of human HepG2 cell line. Test compounds present at 10uM.

On to `COCCNCc1cccc(-c2ccc(CN(C(=O)Nc3ccccc3)C3CCN(Cc4ccccc4)CC3)cc2)c1.O=C(O)C(F)(F)F`, for which the Inhibition in the test with Plasmodium falciparum [1] was 100%; in the test on Plasmodium falciparum [2], 45%; in the test with HepG2, 25%.
For `O=C(NC1CCN(CCc2c[nH]c3ccc(F)cc23)CC1)c1ncc(-c2ccccc2)[nH]1.O=C(O)C(F)(F)F`, in that order: 100%, 69% and 0%.
For `CO/C(=C\C=C\c1cc2cc(Cl)c(Cl)cc2[nH]1)C(=O)N[C@H]1CN2CCC1CC2`, in that order: 82%, 36% and 43%.
For `Oc1ccc2[nH]cc(C3=CCN(CCc4ccccc4)CC3)c2c1`, in that order: 96%, 60% and 11%.
Take `COc1ccc(F)cc1-c1csc(N(c2ccc(F)cc2)C2CCNCC2)n1.O=C(O)C(F)(F)F`: the Inhibition in the test with Plasmodium falciparum [1] amounted to 94%; in the test on Plasmodium falciparum [2], 0%; in the test with HepG2, 15%.
In the same order, the values of `CC(Cc1ccc(NC(=O)[C@H](C)NCCc2cccc(Cl)c2)cc1)NCCc1cccc(Cl)c1.Cl` (stereo not given in full) are 100%, 54% and 99%.
For `CCOc1ccc(CN(CCc2ccc3c(c2)OCO3)Cc2cc(OC)ccc2O)cc1.O=C(O)C(=O)O`, in that order: 96%, 88% and 3%.
Regarding `Cc1[nH]c2ccccc2c1C1=CCN(CCCCCC23CCCc4cccc(c42)NC3=O)CC1` (stereo not given), the Inhibition in the test with Plasmodium falciparum [1] came out at 94%; with Plasmodium falciparum [2], 91%; in the test on HepG2 it was 11%.
In the same order, the values of `O=C(/C=C/c1ccc(Cl)c(Cl)c1)N1CCC(CN2C3CCC2CC(c2c[nH]c4ccccc24)C3)CC1` (stereo not given) are 100%, 66% and 84%.
In the same order, the values of `Oc1ccc2[nH]cc(C3=CCN(Cc4ccccc4)CC3)c2c1` are 94%, 67% and 1%.
For `CN(c1cc(NC(=O)c2ccc(F)cc2)ccn1)C1CCN(Cc2cccc(F)c2)CC1.O=C(O)C(F)(F)F`, in that order: 100%, 97% and 13%.
Consider `CC(Cc1ccc(Sc2ccccc2)cc1)NCC(O)c1cccc(C(F)(F)F)c1` (stereo not given), for which the Inhibition is given as 99% with Plasmodium falciparum [1], 53% in the test on Plasmodium falciparum [2] and 0% in the test with HepG2.
In the same order, the values of `O=C(/C=C/c1ccsc1)NC1CCC(CN2CCC(c3c[nH]c4ccccc34)CC2)CC1` (stereo not given) are 82%, 20% and 29%.
In the same order, the values of `Cc1cc(N)nc2ccc(CNCCc3ccccc3Br)cc12.Cl` are 100%, 77% and 28%.
Consider `O=C(Nc1ccccc1Cl)NC1CCC(CN2CCC(c3c[nH]c4ccccc34)CC2)CC1` (stereo not given), for which the Inhibition with Plasmodium falciparum [1] was 100% and 98%; in the test on Plasmodium falciparum [2], 34% and 31%; in the test with HepG2, 32% and 37%.
Regarding `CC(C)NC(=O)Cn1cc(C2CCN(CC3CCN(C(=O)/C=C/c4ccc(Cl)c(Cl)c4)CC3)CC2)c2ccccc21.O=C(O)C(F)(F)F`, the Inhibition in the test on Plasmodium falciparum [1] is given as 97%; in the test with Plasmodium falciparum [2] it was 55%; with HepG2, 31%.
For `O=C1Nc2cccc3c2C1(CCCCN1CC=C(c2c[nH]c4ncccc24)CC1)CCC3` (stereo not given), in that order: 92%, 80% and 11%.
In the same order, the values of `Cc1cccc(C(=O)Nc2ccnc(N(C)C3CCN(Cc4cccc(O)c4)CC3)c2)c1.O=C(O)C(F)(F)F` are 89%, 62% and 5%.
As for `Cc1[nH]c2ccccc2c1C1=CCN(CC2CC2C(=O)c2ccccc2)CC1` (stereo not given), the Inhibition turned out to be 95% with Plasmodium falciparum [1], 88% in the test on Plasmodium falciparum [2] and 18% in the test with HepG2.
In the same order, the values of `O=C(NC1CCC(CN2CCC(c3c[nH]c4ccccc34)CC2)CC1)c1[nH]c(=O)[nH]c(=O)c1F` (stereo not given) are 99%, 59% and 5%.
For `C=C[C@H]1CN2CC[C@H]1C[C@@H]2[C@@H](O)c1ccnc2ccccc12` [CINCHONINE], in that order: 100%, 2% and 0%.
In the same order, the values of `CC[C@H]1CN2CC[C@@H]1C[C@H]2[C@H](O)c1cc(N2CCCC(C)(C)C2)nc2ccc(OC)cc12` are 100%, 72% and 25%.
With `CSc1nccc(-c2ccc(S(=O)(=O)NC3CCC(CN4CCC(c5c[nH]c6ccccc56)CC4)CC3)s2)n1` (stereo not given), the Inhibition was 100% in the test with Plasmodium falciparum [1]; 33% and 67% in the test with Plasmodium falciparum [2]; 61% and 36% in the test with HepG2.
Regarding `COc1ccc(C(=O)C2CC2CN2CC=C(c3c[nH]c4ccc(OC)nc34)CC2)cc1` (stereo not given), the Inhibition turned out to be 98% with Plasmodium falciparum [1], 91% with Plasmodium falciparum [2] and 8% in the test with HepG2.
`CC[C@H]1CN2CC[C@@H]1C[C@H]2[C@H](O)c1cc(N2CCC(CO)CC2)nc2ccc(OC)cc12`: the Inhibition was 99% with Plasmodium falciparum [1], 99% with Plasmodium falciparum [2] and 4% in the test on HepG2.
For the compound `Cc1ccc(C)c(N2CCN(Cc3ccccc3O)CC2)c1`, the Inhibition in the test on Plasmodium falciparum [1] was 100%; in the test on Plasmodium falciparum [2], 90%; in the test with HepG2, 11%.
Take `CC[C@H]1CN2CC[C@@H]1C[C@H]2[C@H](O)c1cc(-c2cc(Cl)cc(Cl)c2)nc2ccc(OC)cc12`: the Inhibition amounted to 99% in the test with Plasmodium falciparum [1], 97% with Plasmodium falciparum [2] and 0% with HepG2.
Regarding `COCC(=O)N(Cc1cccc(-c2ccc(CNCCc3ccccc3)cc2)c1)C1CCN(Cc2ccccc2)CC1.O=C(O)C(F)(F)F`, the results for the Inhibition in the test with Plasmodium falciparum [1], with Plasmodium falciparum [2] and in the test on HepG2 were 93%, 45% and 44%, respectively.
For `CC(=O)Nc1ccc2[nH]cc(C3CCN(CC4CCC(NC(=O)/C=C/c5ccc(Cl)c(Cl)c5)CC4)CC3)c2c1` (stereo not given), the Inhibition with Plasmodium falciparum [1] was 100% and 90%; with Plasmodium falciparum [2], 99% and 59%; in the test with HepG2, 10% and 18%.
For `Cc1ccc2c(C3=CCN(CCCCC4(C)C(=O)Nc5c(F)cccc54)CC3)c(C)[nH]c2c1` (stereo not given), the Inhibition in the test with Plasmodium falciparum [1] was 95%; in the test with Plasmodium falciparum [2], 89%; with HepG2, 5%.
